Screening results (PubChem BioAssay)
An excerpt weighted towards active compounds, which were near 21% of everything screened.
Pf growth 48h – Primary qHTS for delayed death inhibitors of the malarial parasite plastid, 48 hour incubation; P. falciparum luciferase growth in erythrocytes, 48 h; Potency, µM (titrated, usually from 28.7 µM), for the others: top-dose activity change, negative = inhibition, usual class: inhibitors; 310,000 compounds, 5.9% hits; AID 504832, 2011; also: potency is read from the fitted curve at half-maximal effect; % is scaled to controls: 0 for no effect and ±100 for the full control effect
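A one-generation exposure of luciferase-tagged malaria parasites in RPMI 1640/Albumax erythrocyte culture, 37 C and 5% CO2. Inhibition is inferred from decreased luminescence after adding detection reagent.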
AMA1-RON2 inh – qHTS for Inhibitors of AMA1-RON; Towards Development of Antimalarial Drug Lead: Primary Screen; Potency, µM (doses to about 58.2 µM), for the others: at the highest dose activity change, negative = inhibition, most hits filed as inhibitors; 360,000 compounds, 0.2% hits; AID 720542, 2013; Plasmodium falciparum AMA1 (3D7) - RON2 peptide interaction; AlphaScreen AMA1-biotinylated RON2 peptide binding;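 also: potency is read from the fitted curve at half-maximal effect; 0% = vehicle wells and -100% = peptide control; nearly all actives have a fitted effect of over 45% in size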
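AMA1 (3D7) with his tag at 25 nM final met compounds first, then biotinylated RON2 peptide at 25 nM; detection used donor plus acceptor beads, 10 µg/mL apiece, read by AlphaScreen after 30 min at room temperature.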
HCV inh – qHTS Assay for Inhibitors of Hepatitis C Virus (HCV); Huh7.5.1 HCVcc-Cre infection, luciferase reporter, 44 h; Potency, µM (series often up to 41.8 µM), for inactives: top-dose activity change, negative = inhibition, most hits filed as inhibitors; 340,000 compounds, 3.4% hits; also: potency is read from the fitted curve at half-maximal effect; % is scaled to controls: 0 for no effect and ±100 for the full control effect
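Cells (1,000/well) were plated 4 h before compound, then infected with HCVcc-Cre virus (~0.5 moi). After 44 h further culture, infection was read as luciferase luminescence following a 15 min substrate incubation at room temperature.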
Pf growth 96h – Primary qHTS for delayed death inhibitors of the malarial parasite plastid, 96 hour incubation | P. falciparum luciferase reporter growth, 96 h | Potency, µM (highest dose often 28.7 µM), for inactives: at the top dose activity change, negative = inhibition, usual class: inhibitors | 320,000 compounds, 6.9% hits; also: potency is read from the fitted curve at half-maximal effect; % is scaled to controls: 0 for no effect and ±100 for the full control effect
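Readout is luminescence from an integrated firefly luciferase in P. falciparum. Red cells, 2% hematocrit and 0.05% parasitemia final, were cultured with compound through two parasite generations (96 hours) at 37 C, 5% CO2.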
CHX counter – Cycloheximide Counterscreen for Small Molecule Inhibitors of Shiga Toxin | cell reporter, cycloheximide protein synthesis inhibition counterscreen | max response, % | 300,000 compounds, 12% hits | AID 2314, 2010; in the data active = max response mostly above about 13%, no sharp cut-off; inactive = mostly below about 14%; also: read at 38.3 µM for the half of the compounds with a filed dose; 0% is about no effect
Shiga toxin inh – A qHTS for Small Molecule Inhibitors of Shiga Toxin; Vero cells, Shiga toxin protein synthesis inhibition reporter; inhibition, % at 38.7 µM; 290,000 compounds, 9.2% hits; AID 2315, 2010; in the data active = inhibition mostly above about 28%, no sharp cut-off; inactive = mostly below about 43%; also: 0% is about no effect
The depositor's hits bear a star; ? = inconclusive; · = no result shown; + = active, no number; [ ] = remark or other dose. Unless noted, calls follow the shape of the dose curve; as a rule, active = well fitted curve in the direction sought with a large enough effect; inconclusive = small, poorly fitted or top-dose-only effect, or another doubt; inactive = no such curve, though single readings can be large; an effect the other way counts as inactive or inconclusive.

SMILES | Pf growth 48h | AMA1-RON2 inh | HCV inh | Pf growth 96h | CHX counter | Shiga toxin inh
Cc1ccc(OCCC(=O)OC(C)C(=O)Nc2c(C)n(C)n(-c3ccccc3)c2=O)cc1 (centres undefined) | -11% | -5% | -11% | 0% | · | ·
CCn1c(=O)c(C(=O)CN2CCN(S(=O)(=O)c3ccccc3)CC2)c(N)n(Cc2ccccc2)c1=O | -12% | 13% | 2% | ? | -5 | -3
COc1cc(/C=N/NC(=O)c2nc(C)cc(C)n2)ccc1O | 14% | 15% | -4% | · | 17* | 48
Cc1ccc(-c2nc3cc(C)c(Br)c(C)n3c2CC(C)(C)C)cc1 | · | -19% | · | · | · | ·
O=S(=O)(c1ccccc1)c1nc(-c2ccccc2)oc1N1CCCC1 | 0% | 9% | -4% | 32% | -4 | 42
O=CN1CCN(C(=O)CC(c2ccccc2)c2cc(Br)ccc2O)CC1 (centres undefined) | -24% | 1% | 8% | 374% | 1 | -5
Cc1cc(C(=O)COC(=O)C(C)NC(N)=O)c(C)n1Cc1ccco1 (centres undefined) | 24% | 0% | 22% | 16% | 35* | 94*
COc1ccccc1N1CCN(C(=S)Nc2ccc3nc(N4CCOCC4)cc(C)c3c2)CC1 | ? | 24% | 3.5µM* | ? | -1 | 18
Brc1ccc(OCCCOc2cccc3cccnc23)cc1 | 28% | 11% | -4% | -1% | 12 | ·
c1csc(-c2cc(N3CCCCC3)c3ccccc3n2)c1 | ? | 79% | ? | ? | 11 | 28
O=C(/C=C/c1ccc(Cl)cc1)c1ccc([N+](=O)[O-])o1 | ? | 2% | -4%[8.37 µM] | 40% | · | ·
CSc1ccccc1NC(=O)COc1ccccc1C | 6% | 68% | -16% | 94% | 27* | 47*
CCOC(=O)C1=C(N)OC2=C(C(=O)CCC2)C12C(=O)N(CC(N)=O)c1ccccc12 (centres undefined) | 43% | -2% | -14% | 6.6µM* | 1 | -9
Nc1ccc2c(c1)OC1(CCCC1)O2 | 37% | -10% | ? | 4.1µM* | 48* | 99*
COC(=O)c1c(NC(=O)c2ccc(C)o2)sc2c1CCCCC2 | 85% | 12% | 11µM* | 49% | 50* | 73*
Cc1cc(C)n2nc(-c3ccc(Br)cc3)cc2n1 | 157% | 0% | 17% | 16% | 26* | ·
Cc1nn(C(C)C(=O)Nc2ccc3c(c2)OCO3)c(C)c1[N+](=O)[O-] (centres undefined) | ? | 20% | 9% | 36% | 4 | 74
CC(C)Cc1nc2oc3c(NCCCN4CCOCC4)ncnc3c2c2c1CCC2 | ? | -7% | 10µM* | ? | 1 | -12
O=C(N/N=C/C1CC2C=CC1C2)c1ccccc1O (centres undefined) | -13% | 93% | 15% | 20% | 40* | 68*
Cc1cc(N2CCOCC2)nc2ccc(NC(=O)CCC(=O)N3CCC(C)CC3)cc12 | -18% | 6% | -1% | 31% | 8 | 103
Cc1cc(C)n2nc(C(=O)OCC(=O)NCc3ccc(F)cc3)nc2n1 | · | -1% | -2% | · | · | ·
CC(C)c1[nH]nc2c1C(c1cccc(OC(=O)N3CCOCC3)c1)C(C#N)=C(N)O2 (centres undefined) | -21% | 11% | 0% | 12µM* | -1 | 27
O=C(COC(=O)CN1C(=O)c2ccccc2C1=O)NC1CCCC1 | -2% | 9% | 17% | 11% | -8 | -7
Cc1cc(NC2CCCCC2)nc(-c2ccccc2O)n1 | ? | 14% | ? | 20% | 15* | 44
CC(=O)n1cc([C@@H]2C=C(C(=O)N3CCN(Cc4ccc5c(c4)OCO5)CC3)O[C@H](OCCCCO)C2)c2ccccc21 | ? | -9% | ? | 12µM* | -3 | -16
SMILES | Pf growth 48h | AMA1-RON2 inh | HCV inh | Pf growth 96h | CHX counter | Shiga toxin inh
O=C(NCCN1CCOCC1)c1ccc2c(c1)N(Cc1ccccc1F)C(=O)c1ccccc1S2(=O)=O | 0% | 8% | -7% | 3% | 6 | -10
COC(=O)c1cc(-c2ccc(Br)cc2)n[nH]1 | · | 2% | 11% | ? | 29* | 41*
Cn1c(-c2cccc(Br)c2)cnc1NCc1ccccc1O | ? | ? | -15% | 5.2µM* | 3 | 2
CCOC1=C2CN(S(=O)(=O)c3ccc(C)cc3)[C@H](c3ccccc3)C[C@@H]2N(S(=O)(=O)c2ccc(C)cc2)[C@H](c2cccs2)C1 | · | 2% | · | · | · | ·
COc1ccc(-c2cc(C(=O)N3CCCCCC3)no2)cc1OC | 70% | -2% | 6% | 134% | 30* | 52*
CC(/C=C/c1ccco1)=N/NC(=O)Cc1cccs1 | 20% | 8% | -3% | 12% | 14* | -30
O=C(NCC1COc2ccccc2O1)c1ccccc1 (centres undefined) | 172% | 13% | 0% | -29% | 50* | 103*
CSc1ccccc1NC(=O)CN(c1cc(C)cc(C)c1)S(C)(=O)=O | -10% | -14% | -6% | · | -1 | 13
CC(Sc1ccsc1[N+](=O)[O-])C(=O)N1CCN(c2ccccn2)CC1 (centres undefined) | -35% | -3% | -11% | -10% | 20 | 24
Cc1ccc(S(=O)(=O)N2CCC(=O)N(C(COCc3cccc(C(F)(F)F)c3)C(C)C)CC2)cc1 (centres undefined) | ? | -2% | -3%[8.37 µM] | 10µM* | -3 | 9
c1csc(-c2nc(-c3ccc(-c4ccon4)s3)no2)c1 | 393% | -7% | -9% | 260% | 56* | 65*
CCC(NS(=O)(=O)c1ccc(OC)cc1)C(=O)NCCc1ccccc1 (centres undefined) | ? | 13% | -11% | ? | 1 | -8
O=C(NNS(=O)(=O)c1ccccc1)c1ccc([N+](=O)[O-])cc1 | 18% | 24% | -8% | 15µM* | 0 | -15
CC(=O)Nc1cccc(-c2nc3ccc(NC(C)=O)cc3s2)c1 | 60% | -6% | ? | 4% | 40* | 78*
O=C(Nc1ccc(S(=O)(=O)NC2=NCCCCC2)cc1)c1cc(S(=O)(=O)N2CCOCC2)ccc1F | ? | 12% | 16% | -17% | -3 | -13
Cc1cccc(Cn2nnc3c2C(=O)c2ccccc2C3=O)c1 | ? | -14% | ? | 2.9µM* | 27* | +
O=C(COc1ccc(Cl)cc1)Nc1ncccn1 | 55% | 3% | 13% | · | 34* | 35*
C/C(=N/NC(=O)c1ccc(Br)o1)c1cccc(NC(=O)c2ccc(C)o2)c1 | -12% | 50% | -27% | ? | 28* | 136*
Cc1ccc(-c2csc(NC(=O)CCCc3cccs3)n2)cc1 | 5% | -1% | 6% | -9% | -1 | 2
Cc1cccc(CS(=O)(=O)Cc2ccc(C(=O)NC3CCCCCC3)o2)c1 | 1% | -11% | 9% | 27% | -2 | -9
COC(=O)[C@@]1(Cc2ccc(F)cc2)[C@H]2c3cc(C(=O)N4CCCC4)n(CCc4ccc(OC)c(Br)c4)c3C[C@H]2CN1C(=O)c1ccccc1 | · | -1% | · | · | · | ·
CCOc1cc(C(N)=O)cc(Br)c1OCc1ccccc1 | -7% | 15% | -9% | 50% | -1 | -2
NC(=O)CC(NC(=O)c1ccccc1)c1ccc(NCCc2ccc(Cl)cc2)c([N+](=O)[O-])c1 (centres undefined) | 13µM* | -10% | ? | ? | -5 | -8
COc1ccc(Cn2nnc(C(=O)Nc3ccc(F)cc3)c2N)cc1 | 16% | 11% | -7% | 1.9µM* | -4 | 71
Cc1nc(Nc2cccc(C(C)O)c2)c2nnn(Cc3ccccc3F)c2n1 (centres undefined) | -24% | 13% | ? | -8% | 1 | -8
O=C(COC(=O)CCC(=O)c1ccccc1)Nc1nnc(-c2ccccc2)o1 | ? | 51% | 25% | -26% | · | ·
